AmpC inh no det – blocks E. coli AmpC beta-lactamase in absence of detergent; P00811; 71,000 compounds, 1.8% hits; Potency, µM (top dose mostly 28.7 µM), without a hit: at the top dose activity change, negative = inhibition; AmpC nitrocefin hydrolysis, absorbance 480 nm, no detergent; also: % of control where 0% means no effect
Target sequence (P00811 whole entry, looked up): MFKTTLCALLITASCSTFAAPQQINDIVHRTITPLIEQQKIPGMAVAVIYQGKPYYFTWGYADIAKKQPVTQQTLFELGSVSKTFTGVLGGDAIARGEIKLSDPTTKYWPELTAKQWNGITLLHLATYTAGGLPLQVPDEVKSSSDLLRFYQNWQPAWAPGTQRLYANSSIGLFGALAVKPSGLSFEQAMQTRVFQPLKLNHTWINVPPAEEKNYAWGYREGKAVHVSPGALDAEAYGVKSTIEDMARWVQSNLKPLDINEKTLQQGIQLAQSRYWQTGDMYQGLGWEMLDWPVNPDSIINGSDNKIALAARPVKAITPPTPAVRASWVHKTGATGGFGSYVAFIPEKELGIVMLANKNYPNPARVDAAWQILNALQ
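AmpC, 20 mM phosphate pH 7.0; 15 min cpd preinc, RT; start with nitrocefin (800 uM stock); A480 kinetic read, 20 s intervals, 4 min. No-enzyme wells = negative control.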
AmpC inh det – inhibitors of E. coli AmpC beta-lactamase with detergent | P00811 | purified AmpC, nitrocefin hydrolysis with detergent | Potency, µM (titrated, usually from 28.7 µM), inactives show at the highest dose activity change, negative = inhibition | 71,000 compounds, 0.09% hits | AID 584; active = well fitted curve in the direction sought with a large enough effect; inconclusive = small, poorly fitted or top-dose-only effect; also: % is scaled to controls: 0 for no effect and ±100 for the full control effect
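E. coli AmpC (5.3 nM) in 20 mM phosphate pH 7.0 with 0.01% Triton X-100, preincubated 15 min RT with compound; nitrocefin (2 uL of 800 uM stock) hydrolysis followed by 480 nm absorbance every 20 s over 4 min.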
Anthrax LT inh – blocks cellular internalization of anthrax lethal toxin; AID 912; Cells, anthrax lethal toxin internalization, FRET ratio (460/530); 70,000 compounds, 0.67% hits; Potency, µM (doses to about 40 µM), for the others: top-dose activity change, negative = inhibition, usual class: inhibitors; also: % is scaled to controls: 0 for no effect and ±100 for the full control effect; nearly all actives have a fitted effect of over 50% in size
Prx2 Sm inh – inhibitors of Schistosoma mansoni peroxiredoxin 2; 65,000 compounds, 0.07% hits; Potency, µM; S. mansoni Prx2 activity coupled to TGR/GSH (TGR is thioredoxin glutathione reductase), NADPH fluorescence loss, qHTS
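Activity is read as the drop in NADPH fluorescence (365/450 nm), recorded every 30 sec for 8 min after H2O2 addition. Prx2 is coupled to TGR-driven NADPH oxidation through glutathione, in phosphate buffer pH 7.4.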
The depositor's hits bear a star; ? = inconclusive; / = no result given; ! = not confirmed by another sample; [ ] = remark or other dose. Hits are enriched below; roughly 2.4% of the tested compounds scored in any of these assays. Unless noted, calls follow the shape of the full dose curve. Potency is read from the fitted curve at half-maximal effect.

SMILES	AmpC inh no det	AmpC inh det	Anthrax LT inh	Prx2 Sm inh
COc1cccc(-c2nccc(-n3ccnc3)n2)c1	10µM*	13µM*	?	>57
COc1cc(OC)c(NC2c3ccccc3C(=O)N2c2cc(C)ccn2)cc1Cl (stereo unspecified)	82%	9%	-10%	>57
CCOC(=O)c1cc2sccc2n1CC(=O)N1c2ccccc2CC1C (stereo unspecified)	16µM*[single pt active]	0%	10%	>57
COc1ccc(Br)cc1CNC(=O)C1CCCN(S(C)(=O)=O)C1 (stereo unspecified)	-10%	-2%	10µM*	>57
CCOC(=O)OCC	-5%	6%	-1%	/
N#Cc1cn(-c2ccccc2)nc1-c1ccccc1	-13%	2%	-6%	>57
CCOc1ccc(C2CC(c3ccc(F)cc3)n3ncnc3N2)cc1 (stereo unspecified)	4µM*[single pt active]	12%	-13%	>57
Cn1nc(-c2ccc(Cl)cc2)c2cc(C(=O)NC3CC3)sc21	4µM*[single pt active]	10%	-2%	>57
CC(C)(C)C(=O)[C@H]([C@@H](c1ccccc1)N1CCOCC1)N1CCOCC1	9%[5.75 µM]	-2%[5.75 µM]	3%[8 µM]	>57
Cc1ccc(CNC(=O)c2cc3c(-c4ccc(Cl)cc4)nn(C)c3s2)o1	4µM*[single pt active]	16%	-8%	>57
CCn1c2ccccc2c2cc(NC(=O)c3ccco3)ccc21	-5%	8%	13µM*	/
Oc1c(CN2CCc3ccccc3C2)cc(Cl)c2cccnc12	2.5µM*[single pt active]	15%	?	>57
O=C1OCCC1Sc1nnc(-c2ccco2)o1 (stereo unspecified)	2%	-1%	-6%	6.5*
COc1ccc(-c2nc3cncnc3n(-c3ccccc3)c2=O)cc1	3%	-1%	?	>57
COc1ccc(C(O)C(CN2CCOCC2)c2ccccc2)cc1F (stereo unspecified)	4%	5%	2%	>57
COc1ccc2c(c1)OC13CCN(C)CC1C2C(C(=O)c1ccc(F)cc1)C(=O)N3 (stereo unspecified)	4µM*[single pt active]	16%	-18%	>57
Cc1cc(N2CCC(N(C)C3CCCC3)CC2)nc2cc(O)ccc12	27%	14%	3.2µM*	>57
Cc1cc(NC(=O)C2COc3ccccc3O2)no1 (stereo unspecified)	4µM*[single pt active]	11%	8%	>57
COc1ccc(OC)c(C2CC(=O)N3CN(c4ccc(C)c(Cl)c4)CSC3=C2C#N)c1 (stereo unspecified)	-8%	11%	-15%	>57
Cc1ccc(S(=O)(=O)Oc2ccc(N=Nc3ccc(-c4ccc(N=Nc5c(O)ccc6cc(S(=O)(=O)O)cc(S(=O)(=O)O)c56)c(C)c4)cc3C)cc2)cc1	0.32µM*	-6%	16µM*	/
CCNC(=O)[C@@H]1O[C@@H](n2cnc3c(N)nc(NCCc4ccc(CCC(=O)O)cc4)nc32)[C@H](O)[C@@H]1O	2%	-4%	?	>57
BrCC(Br)C1CCC(Br)C(Br)C1 (stereo unspecified)	-22%	9%	16µM*	/
N#Cc1c(N)nc(N2CCCC2)c(C#N)c1-c1ccc(Cl)cc1	-16%	4%	1µM*	>57
O=C(Nc1ccc(Nc2ccccc2)cc1)c1ccc(Br)o1	-11%	1%	13µM*	>57
COc1ccc2[nH]cc(CCNc3ncncc3-c3cccnc3)c2c1	10%	6%	-3%	>57
SMILES	AmpC inh no det	AmpC inh det	Anthrax LT inh	Prx2 Sm inh
CCn1c2ccccc2c2nnc(SCC(=O)Nc3cc(C)on3)nc21	-10%	-2%	5%	>57
COc1ccccc1N1CCN(C(=O)CCCC2=NS(=O)(=O)c3ccccc3N2)CC1	4µM*[single pt active]	12%	-10%	>57
Cc1cc(N2CCN(C)CC2)nc2ccc(NC(=O)c3ccc(Br)o3)cc12	89%	-4%	13µM*	>57
COc1ccc(CCNc2ncnc3c2oc2ccccc23)cc1OC	59%	-3%	?	>57
Cc1c(C(=O)N2CCCC2)oc2c1-c1[nH]ncc1CC2	4µM*[single pt active]	10%	6%	>57
CCOC(=O)c1nnn(CC(=O)Nc2cc(Cl)ccc2C)c1C(=O)OCC	16%	-3%	7.9µM*	>57
COC(=O)c1ccc(C(/C=C/[C@@H](C)C(=O)NCc2ccccc2)NC(=O)OCc2ccccc2)cc1 (stereo partly specified)	6%	23%	4%	/
O=C1c2ccccc2NC(c2ccco2)N1O (stereo unspecified)	-9%	0%	-3%	/
O=c1[nH]cnc2scc(-c3cccs3)c12	-10%	-3%	/	>57
O=C(Nc1cc(Cl)ccc1O)c1cc2n(n1)C(C(F)(F)F)CC(c1ccc3c(c1)OCO3)N2 (stereo unspecified)	7.9µM*	-3%	?	>57
Cc1ccc2c(c1)NC(=O)C(CC(=O)NCCCN1CCN(C3CCCCC3)CC1)O2 (stereo unspecified)	8%	8%	-6%	>57
OCC(CO)(CO)N=Cc1cc(Br)ccc1O	-6%	4%	-20%	>57
CC[C@@H]1[C@H]2CCCCN3[C@@H]2[C@@H](C[C@H]3[C@@H]2C[C@H](C)C(=O)O2)[C@@H]2[C@H]1OC(=O)[C@H]2C	58%	-4%	?	>57
Cc1cc(NC(=O)c2cc(C)on2)no1	7%	0%	0%	>57
CCCC/C(C)=C/[C@@H](NP(=O)(c1ccccc1)c1ccccc1)c1ccccc1	41%	14%	10µM*	/
C[C@@H]1C(=O)O[C@H]2[C@@H](O)[C@@]34[C@H]5C[C@H](C(C)(C)C)[C@@]36[C@H](OC(=O)[C@@H]6O)O[C@@]4(C(=O)O5)[C@@]12O	-14%	15%	-5%	>57
O=C(Nc1nc(-c2ccccc2)cs1)c1cccs1	-16%	6%	10µM*	/
Cc1ccc(-n2nc(C)c3c(-c4cccs4)c(C#N)c(N)nc32)cc1	-10%	3%	?	>57
CC(=O)C[C@H](c1ccc([N+](=O)[O-])cc1)c1c(O)c2ccccc2oc1=O	-6%[12.8 µM]	-1%[12.8 µM]	-5%[3.58 µM]	>57
COCCCNC(=O)c1ccc(CS(=O)(=O)c2ccc(OC)cc2)o1	4µM*[single pt active]	12%	-11%	>57
Cc1ccc2nc(NC(=O)C3CCCN(S(=O)(=O)c4cccnc4)C3)sc2c1 (stereo unspecified)	4µM*[single pt active]	13%	-30%	>57
C#C[C@]1(O)CC[C@@H]2[C@H]3CCc4cc(OC)ccc4[C@@H]3CC[C@@]21C	1%[12.8 µM]	-3%[12.8 µM]	4%[3.58 µM]	>57
Cc1ccc(-c2nc(CS(=O)CC(=O)NCCN(CC(C)C)CC(C)C)c(C)o2)cc1 (stereo unspecified)	92%	-3%	-10%	>57
COc1cccc(C2=NOC(C(=O)Nc3cc(C)nn3-c3ccccc3)C2)c1OC (stereo unspecified)	4µM*[single pt active]	11%	?	>57
COc1ccc(C2CC(=O)N3CN(c4ccc(C)c(Cl)c4)CSC3=C2C#N)cc1 (stereo unspecified)	2.5µM*[single pt active]	7%	-16%	/
SMILES	AmpC inh no det	AmpC inh det	Anthrax LT inh	Prx2 Sm inh
CCCN1CCN(CCCNC(=O)Cn2nc(-c3ccc(Cl)cc3)ccc2=O)CC1	3%	-2%	?	>57
COc1ccc(C(=O)C(CN2CCOCC2)c2ccccc2)cc1F (stereo unspecified)	76%	-2%	16µM*	>57
CCCCCC[C@H]1C(=O)O[C@@H](C)[C@H](NC(=O)c2cccc(NC=O)c2O)C(=O)O[C@@H](C)[C@@H]1OC(=O)CC(C)C	4%	-3%	?	>57
N[C@@H](C(=O)O)[C@H](CC(=O)O)c1ccc(Cl)cc1	37%	-4%	-4%	>57
Cc1ccc(N=Nc2c(O)ccc3cc(S(=O)(=O)O)ccc23)cc1	-1%[5.75 µM]	-5%[5.75 µM]	-14%[8 µM]	>57
Cc1noc(C)c1-c1nccc(N2CCNCC2)n1	-9%	9%	6%	>57
COc1ccccc1NC(=O)N1CCN(c2ccccn2)CC1	4µM*[single pt active]	13%	6%	>57
CCOC(=O)C1CCCN(c2c(NCCN(C)Cc3ccccc3)c(=O)c2=O)C1 (stereo unspecified)	4µM*[single pt active]	13%	-13%	>57
COC(=O)c1nc2n(n1)C(c1cccc(Cl)c1)C1=C(CC(C)(C)CC1=O)N2 (stereo unspecified)	4µM*[single pt active]	11%	5%	>57
